How the values were obtained:
CHO = assay: % viability of CHO cells (MTT); higher = less toxic; details: 48 h
In short: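 CHO cells were seeded at 10^6 cells/well in 200 µL and left overnight to attach. The medium was then replaced with fresh medium containing compound at 2 or 20 µM for 48 h. Survival was read colorimetrically with the tetrazolium (MTT) assay. Percent viability was expressed relative to untreated cells.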

HepG2-A16-CD81 = assay: % inhibition of HepG2 viability (CellTiter-Glo); higher = more toxic; details: 5 µM;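 also: HepG2-A16-CD81 hepatoma cells plated as in the liver-stage assay but without sporozoites, with DMSO wells as negative and 25 µM puromycin as positive control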
[1] = tested on: Plasmodium falciparum NF54 stage IV/V gametocytes; assay: % inhibition of gametocyte viability (PrestoBlue); higher = more inhibition; details: 48 h
In short: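 Stage IV/V NF54 gametocytes (2% gametocytaemia, 5% haematocrit, 100 µL/well) were exposed to compound at 1 or 5 µM. Incubation was 48 h at 37 °C, stationary and hypoxic, followed by 10 µL PrestoBlue for 2 h. Fluorescence at 612 nm was read on 70 µL of transferred supernatant. Percent inhibition of gametocyte viability was normalised to DMSO and kill controls from a single run.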

[2] = tested on: Plasmodium falciparum NF54 asexual blood stage; assay: % inhibition of asexual blood stage proliferation (pLDH); higher = more inhibition; details: 72 h
In short: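 Plasmodium falciparum NF54 ring-stage cultures (1% haematocrit, 2% parasitaemia) were exposed to compound at 2 or 20 µM in 96-well plates. Incubation was 72 h at 37 °C under 4% CO2, 3% O2 and 93% N2. Survival was read colorimetrically at 620 nm with the parasite lactate dehydrogenase assay. Percent inhibition of asexual proliferation was normalised to DMSO and kill controls, and the screen was run on two separate occasions.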

[3] = tested on: Plasmodium falciparum NF54 stage IV/V gametocytes; assay: % inhibition of gametocyte viability (ATP bioluminescence); higher = more inhibition; details: 24 h
In short: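 In 96-well plates, compound at 1 or 5 µM was added to 30,000 density-gradient-enriched stage IV/V NF54 gametocytes per well and incubated for 24 h at 37 °C. ATP readout used the Promega BacTiter Glo bioluminescence system. Percent inhibition of gametocyte viability comes from a single run, normalised to control wells.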

[4] = tested on: Plasmodium falciparum NF54 stage IV/V gametocytes; assay: % inhibition of gametocyte viability (luciferase reporter); higher = more inhibition; details: 48 h
In short: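 Percent inhibition was normalised to controls from a single run. Stage IV/V gametocytes of the NF54-Pfs16-GFP-Luc line, at 2% gametocytaemia and 2% haematocrit, were exposed to compound at 1 or 5 µM for 48 h at 37 °C under stationary, hypoxic conditions. Luminescence was then read from 30 µL lysate mixed with 30 µL Promega luciferin substrate on a GloMax-Multi+ reader with 10 s integration.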

COc1ccc(NC(=O)c2cc3ccccn3n2)cc1
% viability of CHO cells (CHO; 2 µM): 112%
% viability of CHO cells (CHO; 20 µM): 57%
% inhibition of HepG2 viability (HepG2-A16-CD81): -0.446%
% inhibition of gametocyte viability ([1]; 1 µM): < 0%
% inhibition of gametocyte viability ([1]; 5 µM): 10.6%
% inhibition of asexual blood stage proliferation ([2]; 2 µM): 20.3%
% inhibition of asexual blood stage proliferation ([2]; 20 µM): 87.1%
% inhibition of gametocyte viability ([3]; 1 µM): < 0%
% inhibition of gametocyte viability ([3]; 5 µM): < 0%
% inhibition of gametocyte viability ([4]; 1 µM): < 0%
% inhibition of gametocyte viability ([4]; 5 µM): < 0%

CCc1ccccc1OCCN1CCCCCC1
% viability of CHO cells (CHO; 2 µM): 96.9%
% viability of CHO cells (CHO; 20 µM): 109%
% inhibition of HepG2 viability (HepG2-A16-CD81): 14%
% inhibition of gametocyte viability ([1]; 1 µM): 15.5%
% inhibition of gametocyte viability ([1]; 5 µM): 15.2%
% inhibition of asexual blood stage proliferation ([2]; 2 µM): 10.6%
% inhibition of asexual blood stage proliferation ([2]; 20 µM): 87.1%
% inhibition of gametocyte viability ([3]; 1 µM): 6.82%
% inhibition of gametocyte viability ([3]; 5 µM): < 0%
% inhibition of gametocyte viability ([4]; 1 µM): < 0%
% inhibition of gametocyte viability ([4]; 5 µM): 2.04%

CC1CCc2c(N3CCC(O)CC3)c(F)cc3c(=O)c(C(=O)O)cn1c23 (stereo not given)
% viability of CHO cells (CHO; 2 µM): 84.2%
% viability of CHO cells (CHO; 20 µM): 87.6%
% inhibition of HepG2 viability (HepG2-A16-CD81): 2.9%
% inhibition of gametocyte viability ([1]; 1 µM): < 0%
% inhibition of gametocyte viability ([1]; 5 µM): 11.7%
% inhibition of asexual blood stage proliferation ([2]; 2 µM): 69.7%
% inhibition of asexual blood stage proliferation ([2]; 20 µM): 98.8%
% inhibition of gametocyte viability ([3]; 1 µM): < 0%
% inhibition of gametocyte viability ([3]; 5 µM): < 0%
% inhibition of gametocyte viability ([4]; 1 µM): 1.04%
% inhibition of gametocyte viability ([4]; 5 µM): 6.66%

Cc1onc(-c2ccccc2Cl)c1C(=O)N[C@@H]1C(=O)N2[C@@H]1SC(C)(C)[C@@H]2C(=O)O
% viability of CHO cells (CHO; 2 µM): 126%
% viability of CHO cells (CHO; 20 µM): 143%
% inhibition of HepG2 viability (HepG2-A16-CD81): -1.54%
% inhibition of gametocyte viability ([1]; 1 µM): < 0%
% inhibition of gametocyte viability ([1]; 5 µM): 30.1%
% inhibition of asexual blood stage proliferation ([2]; 2 µM): 8.35%
% inhibition of asexual blood stage proliferation ([2]; 20 µM): -0.0824%
% inhibition of gametocyte viability ([3]; 1 µM): < 0%
% inhibition of gametocyte viability ([3]; 5 µM): < 0%
% inhibition of gametocyte viability ([4]; 1 µM): < 0%
% inhibition of gametocyte viability ([4]; 5 µM): 7.91%

CCCNc1ccc(S(=O)(=O)Nc2cc(C)on2)cc1
% viability of CHO cells (CHO; 2 µM): 93.3%
% viability of CHO cells (CHO; 20 µM): 116%
% inhibition of HepG2 viability (HepG2-A16-CD81): -1.94%
% inhibition of gametocyte viability ([1]; 1 µM): -0.214%
% inhibition of gametocyte viability ([1]; 5 µM): 6.51%
% inhibition of asexual blood stage proliferation ([2]; 2 µM): 1.93%
% inhibition of asexual blood stage proliferation ([2]; 20 µM): -9.2%
% inhibition of gametocyte viability ([3]; 1 µM): 0.832%
% inhibition of gametocyte viability ([3]; 5 µM): < 0%
% inhibition of gametocyte viability ([4]; 1 µM): < 0%
% inhibition of gametocyte viability ([4]; 5 µM): < 0%

Nc1nnnn1CCOc1c2[nH]c3ccc(Cl)cc3c2cc2c1[nH]c1ccc(Cl)cc12
% viability of CHO cells (CHO; 2 µM): 98.6%
% viability of CHO cells (CHO; 20 µM): 121%
% inhibition of HepG2 viability (HepG2-A16-CD81): 5.71%
% inhibition of gametocyte viability ([1]; 1 µM): < 0%
% inhibition of gametocyte viability ([1]; 5 µM): < 0%
% inhibition of asexual blood stage proliferation ([2]; 2 µM): 11.9%
% inhibition of asexual blood stage proliferation ([2]; 20 µM): 95.2%
% inhibition of gametocyte viability ([3]; 1 µM): < 0%
% inhibition of gametocyte viability ([3]; 5 µM): < 0%
% inhibition of gametocyte viability ([4]; 1 µM): < 0%
% inhibition of gametocyte viability ([4]; 5 µM): 31.2%

CC(C)Oc1ccc(-n2cnc3cc(/C=C\c4ccc(C(C)(C)O)cc4)ccc32)cc1
% viability of CHO cells (CHO; 2 µM): 113%
% viability of CHO cells (CHO; 20 µM): 115%
% inhibition of HepG2 viability (HepG2-A16-CD81): 5.08%
% inhibition of gametocyte viability ([1]; 1 µM): 30.8%
% inhibition of gametocyte viability ([1]; 5 µM): 32.2%
% inhibition of asexual blood stage proliferation ([2]; 2 µM): 25.6%
% inhibition of asexual blood stage proliferation ([2]; 20 µM): 54.7%
% inhibition of gametocyte viability ([3]; 1 µM): < 0%
% inhibition of gametocyte viability ([3]; 5 µM): < 0%
% inhibition of gametocyte viability ([4]; 1 µM): < 0%
% inhibition of gametocyte viability ([4]; 5 µM): < 0%

CN1CCN(Cc2ccc(-c3cnc4[nH]cc(-c5ccc6[nH]ccc6c5)c4c3)cc2)CC1
% viability of CHO cells (CHO; 2 µM): 68%
% viability of CHO cells (CHO; 20 µM): 26.3%
% inhibition of HepG2 viability (HepG2-A16-CD81): 21.4%
% inhibition of gametocyte viability ([1]; 1 µM): 10%
% inhibition of gametocyte viability ([1]; 5 µM): < 0%
% inhibition of asexual blood stage proliferation ([2]; 2 µM): 66%
% inhibition of asexual blood stage proliferation ([2]; 20 µM): 66.9%
% inhibition of gametocyte viability ([3]; 1 µM): 11%
% inhibition of gametocyte viability ([3]; 5 µM): 65.5%
% inhibition of gametocyte viability ([4]; 1 µM): < 0%
% inhibition of gametocyte viability ([4]; 5 µM): < 0%

COc1cc(Cc2cc(N)nc(N)n2)cc(OC)c1OC
% viability of CHO cells (CHO; 2 µM): 107%
% viability of CHO cells (CHO; 20 µM): 103%
% inhibition of HepG2 viability (HepG2-A16-CD81): 4.91%
% inhibition of gametocyte viability ([1]; 1 µM): < 0%
% inhibition of gametocyte viability ([1]; 5 µM): < 0%
% inhibition of asexual blood stage proliferation ([2]; 2 µM): 43.4%
% inhibition of asexual blood stage proliferation ([2]; 20 µM): 50.8%
% inhibition of gametocyte viability ([3]; 1 µM): < 0%
% inhibition of gametocyte viability ([3]; 5 µM): < 0%
% inhibition of gametocyte viability ([4]; 1 µM): < 0%
% inhibition of gametocyte viability ([4]; 5 µM): < 0%

NC(=O)c1[nH]c2ccc(S(N)(=O)=O)cc2c1-c1ccccc1
% viability of CHO cells (CHO; 2 µM): 93.5%
% viability of CHO cells (CHO; 20 µM): 98.8%
% inhibition of HepG2 viability (HepG2-A16-CD81): 8.64%
% inhibition of gametocyte viability ([1]; 1 µM): < 0%
% inhibition of gametocyte viability ([1]; 5 µM): 19.1%
% inhibition of asexual blood stage proliferation ([2]; 2 µM): 16.9%
% inhibition of asexual blood stage proliferation ([2]; 20 µM): 72.7%
% inhibition of gametocyte viability ([3]; 1 µM): < 0%
% inhibition of gametocyte viability ([3]; 5 µM): < 0%
% inhibition of gametocyte viability ([4]; 1 µM): 11.7%
% inhibition of gametocyte viability ([4]; 5 µM): < 0%

— the supplement of paper PMC7801607
